Reference: PubChem BioAssay

Assay: probe aNOTCH3 binding on compound microarray – biochemical, small-molecule microarray, 635/667 nm fluorescence, primary screen (AID 1120);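 further: probe is a biotin-tagged antibody raised against NOTCH3 rather than NOTCH3 protein; score merges spot fluorescence near 667 nm with spot signal to noise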
Details: higher = more signal

Question: Which composite z-score does the source give for CC(C)=CCN[C@H](CO)c1ccccc1 here?
Answer: Its composite z-score is -0.0122.

Question: With CCCC#C[Si](O[C@H](CC)c1cn(Cc2cccc(Cl)c2)nn1)(C(C)C)C(C)C as the compound, how does the composite z-score read?
Answer: The composite z-score was 0.0715.

Question: Which composite z-score does the source give for C=CCOC(=O)[C@H]1[C@@H]2C(=O)O[C@@H](c3ccccc3)[C@@H](c3ccccc3)N2[C@@H](c2ccc(OCCOC(=O)[C@H]3C[C@H]4C(=O)N[C@@H](CCCCNC(C)=O)C(=O)N4[C@H]3c3cccc(OCCO)c3)cc2)[C@]12C(=O)Nc1ccccc12 here?
Answer: The composite z-score was -0.0026.

Question: For C=C(COC)/C(=C/C[C@@H](OC(=O)c1ccncc1)c1ccc(CO)o1)c1cc(C(=O)OC)ccc1OC, which composite z-score is on record?
Answer: Its composite z-score is 0.0979.

Question: Which composite z-score does the source give for CC(C)C(=C=CC[C@@H](O)c1ccc(OCCO)cc1)C[C@@H](O)COCc1ccccc1 here?
Answer: The composite z-score was 0.0744.

Question: With CCCCCCc1nc(-c2cc(C)c(OC)c(C)c2)cc2c1[Si](C(C)C)(C(C)C)OC2 as the compound, how does the composite z-score read?
Answer: The composite z-score was -0.0111.

Question: Which composite z-score does the source give for COc1cc2c(cc1O)C(C1CC1)N(Cc1sc3ccccc3c1Cl)CC2 (stereo unspecified) here?
Answer: Its composite z-score is -0.152.

Question: With COCCOC(=O)N1C(=O)[C@@]2(c3cc(C#CCC(C(=O)OC)C(=O)OC)ccc31)[C@H](C(=O)N1CCN(c3ncccn3)CC1)[C@H]1C(=O)O[C@H](c3ccccc3)[C@H](c3ccccc3)N1[C@@H]2c1ccccc1OCCO as the compound, how does the composite z-score read?
Answer: Its composite z-score is 0.176.

Question: Which composite z-score does the source give for C[C@H]1NC(=O)[C@@]23C(=O)N[C@@H](Cc4ccccc4)C2[C@H](C)[C@@]2(C)O[C@H]2C3/C=C/C/C=C\CNC(=O)[C@@H]2CCCN2C1=O (stereo partly specified) here?
Answer: The composite z-score was -0.229.

Question: With CCOC(=O)C[C@H]1[C@H](OC(=O)c2ccc(C(=O)c3ccccc3)cc2)[C@@H](NC(=O)c2ccc3ccccc3n2)c2cc(OCCCO)ccc2N1C(=O)c1ccccc1 as the compound, how does the composite z-score read?
Answer: The composite z-score was 0.0488.

Question: For CCCC[C@@H]1C[C@H]1[C@@H](NC(=O)c1cccs1)c1ccc(-c2ccccc2)cc1, which composite z-score is on record?
Answer: The composite z-score was 0.206.

Question: With COC(=O)[C@@]1(Cc2ccc(OC)cc2)[C@H]2c3cc(C(=O)N4CCCC4)n(Cc4ccc(O)c(OC)c4)c3C[C@H]2CN1C(=O)c1ccccc1 as the compound, how does the composite z-score read?
Answer: Its composite z-score is 1.18.

Question: For [N-]=[N+]=NCc1ccccc1C[C@]1(C(N)=O)COC(c2ccc(OCCCO)cc2)=N1, which composite z-score is on record?
Answer: The composite z-score was 0.0225.

Question: With C=C(COC)C(=O)CC[C@@H](OC(C)=O)c1ccc(CO)o1 as the compound, how does the composite z-score read?
Answer: Its composite z-score is -0.0311.

Question: Which composite z-score does the source give for O=C1c2ccccc2[C@](Cc2ccccc2I)(C(=O)NCCN2CCOCC2)[C@H](c2ccc(CO)cc2)N1Cc1ccccc1Cl here?
Answer: Its composite z-score is 0.223.

Question: With COCCCNC(=O)[C@]1(CCC(=O)OC(C)(C)C)N=C(c2ccc(OCCCO)cc2)O[C@@H]1c1ccccc1CN=[N+]=[N-] as the compound, how does the composite z-score read?
Answer: The composite z-score was 0.395.

Question: For C=CCNC(=O)[C@@H]1[C@H]2C(=O)O[C@H](c3ccccc3)[C@H](c3ccccc3)N2[C@H](c2ccc(OCCO)cc2)[C@@]12C(=O)Nc1ccc(C#CCC(C(=O)OC)C(=O)OC)cc12, which composite z-score is on record?
Answer: The composite z-score was 0.277.

Question: For COc1cc2c(cc1OC)CN(C(=O)[C@@H]1[C@H]3C(=O)O[C@H](c4ccccc4)[C@H](c4ccccc4)N3[C@H](c3ccccc3OCCO)[C@@]13C(=O)Nc1ccc(C#CCCO)cc13)CC2, which composite z-score is on record?
Answer: The composite z-score was 0.0556.

Question: With C=CCC(OC(C)=O)[C@@H]1[C@@H](N(Cc2cc3ccccc3o2)C(=O)c2cccc3ccccc23)c2cc(OCCCO)ccc2N1C(=O)c1ccc(-c2ccccc2)cc1 (stereo partly specified) as the compound, how does the composite z-score read?
Answer: The composite z-score was 0.0779.

Question: For COC(=O)[C@@]1(Cc2ccc(F)cc2)[C@H]2c3cc(C(=O)N4CCCC4)n(CCCNc4ncc(C(F)(F)F)cc4Cl)c3C[C@H]2CN1C(=O)c1ccccc1, which composite z-score is on record?
Answer: Its composite z-score is 0.69.

Question: Which composite z-score does the source give for CC(C)N1C(=O)c2ccccc2[C@](C)(C(=O)NCCN2CCOCC2)[C@@H]1c1ccc(CO)cc1 here?
Answer: The composite z-score was -0.0697.

Question: For CC(C)C(=C=CC[C@@H](O)c1ccc(OCCO)cc1)C[C@@H](O)c1ccccn1, which composite z-score is on record?
Answer: Its composite z-score is 0.0553.

Question: With CO[C@H]1O[C@H](CO)[C@@H](OC(=O)Nc2ccc(Oc3ccccc3)cc2)[C@H](OC(=O)Nc2ccc3c(c2)OCO3)[C@H]1OC(=O)Nc1ccc2c(c1)OCO2 as the compound, how does the composite z-score read?
Answer: The composite z-score was 0.264.

Question: With C=CCOC(=O)[C@H]1[C@@H]2C(=O)O[C@@H](c3ccccc3)[C@@H](c3ccccc3)N2[C@@H](c2ccc(OCCOC(=O)[C@@H]3C[C@@H]4C(=O)N[C@@H](CC(C)C)C(=O)N4[C@@H]3c3ccc(O)cc3)cc2)[C@]12C(=O)Nc1ccccc12 as the compound, how does the composite z-score read?
Answer: The composite z-score was 0.058.

Question: Which composite z-score does the source give for O=C(c1ccccc1)N1C(=O)[C@]2(COC(c3ccc(OCCCO)cc3)=N2)Cc2ccccc21 here?
Answer: The composite z-score was 0.201.

Question: Which composite z-score does the source give for CCCc1cc2c(n1Cc1cc(F)cc(F)c1)C(C)C1CN(C(=O)c3ccccc3)C(C)(C(=O)OC)C21 (stereo unspecified) here?
Answer: The composite z-score was 0.272.

Question: Which composite z-score does the source give for O=C(c1ccccc1)N1C(=O)[C@@]2(Cc3ccccc31)N=C(c1ccc(OCCCO)cc1)O[C@H]2c1ccccc1 here?
Answer: The composite z-score was 0.33.

Question: With CO[C@H]1O[C@H](CO)[C@@H](OC(=O)Nc2ccccc2)[C@H](OC(=O)Nc2ccccc2)[C@@H]1OC(=O)Nc1ccccc1 as the compound, how does the composite z-score read?
Answer: The composite z-score was 0.289.

Question: With COc1ccc(CCNC(=O)[C@@]2(Sc3ccc(C)cc3)CC(=O)N(C3Cc4ccccc4C3)[C@@H]2c2ccc(CO)cc2I)cc1 as the compound, how does the composite z-score read?
Answer: Its composite z-score is 0.0425.

Question: For CCCCCN1CC=CC23O[C@@H]4C=CCCOC(=O)C4[C@H]2C(=O)N(CCCCCO)[C@@H]3C1=O (stereo partly specified), which composite z-score is on record?
Answer: Its composite z-score is -0.213.

Question: With COc1cc2c(cc1OC)CN(C(=O)[C@H]1[C@@H]3C(=O)O[C@@H](c4ccccc4)[C@@H](c4ccccc4)N3[C@@H](c3ccc(O)cc3)[C@]13C(=O)Nc1ccc(C#CCCO)cc13)CC2 as the compound, how does the composite z-score read?
Answer: The composite z-score was 0.176.

Question: For CN1C=C(C(=O)OCCS(C)(=O)=O)C(C(=O)OCCS(C)(=O)=O)=CC(c2ccc(CO)cc2)=CC1C1CC1 (stereo unspecified), which composite z-score is on record?
Answer: The composite z-score was -0.0918.

Question: Which composite z-score does the source give for C=C[C@H](CO[Si](CC)(CC)CC)N(Cc1ccc(OC(C)=O)c(OC)c1)S(=O)(=O)c1ccc(Br)cc1 here?
Answer: The composite z-score was 0.295.

Question: With C[N+](C)(C)CCCCCCNC(=O)[C@@H]1C[C@@H]2C(=O)N[C@@H](Cc3ccccc3)C(=O)N2[C@@H]1c1cccc(OCCO)c1 as the compound, how does the composite z-score read?
Answer: The composite z-score was 0.0628.

Question: Which composite z-score does the source give for NC(=O)[C@@H]1[C@H]2C(=O)O[C@H](c3ccccc3)[C@H](c3ccccc3)N2[C@H](c2ccc(O)cc2)[C@@]12C(=O)Nc1ccccc12 here?
Answer: Its composite z-score is -0.288.

Question: For C=C(CCCC)/C(=C/C[C@@H](OC(C)=O)c1ccc(OCCO)cc1)c1cnc2ccccc2c1, which composite z-score is on record?
Answer: The composite z-score was 0.0964.
